In publication PMC5540273 (PLoS ONE, 2017):

How the values were obtained:
Settings in all cases: concentration: 1 μM, replicates: in singlicate; n = 1
NIM1 = system: T1, NIM1
T1 construct: gene MGC42105

NLK = system: NLK
OSR1 = system: T2, OSR1
T2 construct: gene OXSR1

PAK1 = system: PAK1
PAK2 = system: PAK2
PAK3 = system: PAK3
PAK4 = system: PAK4
PAK6 = system: PAK6
PAK7 = system: PAK7
PCTK1 = system: T3, PCTK1
T3 construct: gene CDK16

PCTK2 = system: T4, PCTK2
T4 construct: gene CDK17

PCTK3 = system: T5, PCTK3
T5 construct: gene CDK18

PDGFRA = system: PDGFRA
PDGFRB = system: PDGFRB
PDPK1 = system: PDPK1
PFTAIRE2 = system: PFTAIRE2
PFTK1 = system: T6, PFTK1
T6 construct: gene CDK14

PHKG1 = system: PHKG1
PHKG2 = system: PHKG2
PIK3C2B = system: PIK3C2B
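Note: KINOMEscan kinase panel screen.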

Row | Structure (SMILES) | %Inh (NIM1) [%] | %Inh (NLK) [%] | %Inh (OSR1) [%] | %Inh (PAK1) [%] | %Inh (PAK2) [%] | %Inh (PAK3) [%] | %Inh (PAK4) [%] | %Inh (PAK6) [%] | %Inh (PAK7) [%] | %Inh (PCTK1) [%] | %Inh (PCTK2) [%] | %Inh (PCTK3) [%] | %Inh (PDGFRA) [%] | %Inh (PDGFRB) [%] | %Inh (PDPK1) [%] | %Inh (PFTAIRE2) [%] | %Inh (PFTK1) [%] | %Inh (PHKG1) [%] | %Inh (PHKG2) [%] | %Inh (PIK3C2B) [%]
1 | Cc1ccc(NC(=O)c2cccc(N3CCCCC3)c2)cc1-c1ccc(C(=O)NCC2CC2)cc1 [GSK1917008] | 15 | 5 | 24 | 14 | 24 | 21 | 0 | 0 | 2 | 12 | 0 | 26 | 34 | 98.7 | 5 | 28 | 33 | 0 | 0 | 0
2 | CCNc1nccc(-c2c(-c3ccc(F)cc3)ncn2C2CCN(C)CC2)n1 | 0 | 95 | 0 | 7 | 8 | 0 | 2 | 30 | 0 | 0 | 0 | 0 | 0 | 0 | 15 | 0 | 1 | 1 | 12 | 1
3 | Fc1cc(Cl)ccc1Nc1ccnc2cc(-c3ccc(CN4CCOCC4)o3)ccc12 [GW560109] | 15 | 10 | 8 | 0 | 0 | 5 | 0 | 0 | 0 | 1 | 0 | 0 | 99.6 | 100 | 8 | 12 | 0 | 13 | 0 | 0
4 | COc1ccc(NC(=O)c2ccoc2)cc1-c1ccc(C(=O)NCC2CC2)cc1 [GW810437] | 41 | 11 | 17 | 0 | 44 | 24 | 0 | 0 | 10 | 4 | 9 | 0 | 21 | 4 | 0 | 13 | 47 | 0 | 0 | 14
5 | Cn1cc(-c2ccc3c(c2)CCN3C(=O)Cc2cc(F)cc(C(F)(F)F)c2)c2c(N)ncnc21 [GSK2635225] | 20 | 14 | 0 | 13 | 0 | 16 | 2 | 4 | 16 | 7 | 14 | 15 | 93 | 100 | 2 | 22 | 22 | 0 | 3 | 0
6 | O=C(Nc1n[nH]c2nc(-c3cccc(O)c3)ccc12)C1CC1 [SB-711805] | 0 | 96.7 | 0 | 0 | 18 | 0 | 0 | 100 | 4 | 52 | 35 | 0 | 52 | 50 | 5 | 21 | 4 | 0 | 0 | 4
7 | O=C(Nc1n[nH]c2cc(-c3cccs3)ccc12)C1CC1 [SB-731284] | 12 | 0 | 16 | 0 | 0 | 43 | 0 | 0 | 7 | 48 | 33 | 38 | 73 | 83 | 0 | 0 | 33 | 0 | 17 | 7
8 | CN(C)CCNS(=O)(=O)c1ccc(-c2ccnc3[nH]ccc23)cc1 [GSK977620] | 13 | 20 | 30 | 34 | 32 | 71 | 56 | 64 | 58 | 7 | 0 | 0 | 0 | 54 | 0 | 6 | 0 | 25 | 7 | 0
9 | Cc1ccc(-c2ccc3occ(-c4ccc(S(C)=O)cc4)c3c2)nn1 (centres unmarked) | 0 | 1 | 0 | 6 | 4 | 0 | 1 | 0 | 0 | 0 | 0 | 0 | 0 | 0 | 16 | 0 | 6 | 0 | 16 | 0
10 | Cc1cc(-c2c(-c3ccc(F)cc3)ncn2CCCN2CCOCC2)nc(N)n1 [SB-222517] | 0 | 17 | 0 | 0 | 66 | 0 | 1 | 1 | 0 | 0 | 0 | 0 | 0 | 16 | 0 | 0 | 0 | 12 | 0 | 28
